SMILES strings stand for the structures. “And” between values parts separate entries of the source, which are not always exact repeats. Identical values can stand only once. Results filed as inconclusive are left out. The source made the active and inactive calls. Unless noted, calls come from the whole dose curve; as a rule, active = well fitted curve in the direction sought with a large enough effect in the repeat runs; inconclusive = weak or mixed curves; inactive = no such curve, though single readings can be large; an effect the other way counts as inactive or inconclusive.

The values that follow come from PubChem BioAssay (Tox21).

A short description of assay [1]: qHTS assay to identify small molecule agonists of the sonic hedgehog signaling (Shh) pathway (AID 1259368; calls by dose curve;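 note: NIH/3T3-derived 3T3Gli1-Luc cells carrying a stable Gli1-driven firefly luciferase reporter; series mostly up to about 92 µM; nearly all actives have a fitted effect of over 15% in size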). In a few lines:
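Hedgehog pathway agonism scored by increased firefly luciferase luminescence in 3T3Gli1-Luc cells treated 24 hr at 37 C; detection used a 30 min room-temperature reagent incubation.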
For orientation: In qHTS, concentration-response curves come from the screen itself.

A short description of assay [2]: qHTS assay to identify small molecule antagonists of the sonic hedgehog signaling (Shh) pathway (AID 1259369; calls by dose curve; note: nearly all actives have a fitted effect of over 45% in size; note: potency is the fitted concentration of half-maximal effect). In a few lines: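 NIH/3T3 stable Gli1-Luc clone, 2,000 cells/well, 4hr settle; cpd + conditioned medium 24hr; Luc reagent 30min RT; luminescence.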
The target of assay [3] is Estrogen receptor beta (Homo sapiens) (UniProt Q92731). Nature of the assay: qHTS assay to identify small molecule agonists of the estrogen receptor beta (ER-beta) signaling pathway (AID 1259377; active = well fitted activation curve with a large enough effect in the signal ratio in the repeat runs, not every such curve was filed as active; the % refers to the signal ratio). The procedure, abridged: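 Beta-lactamase reporter readout: fluorescence of LiveBLAzer B/G FRET substrate after 2 h at room temperature, following 16 h compound treatment of ER-beta-UAS-bla HEK293T cells at 37C in 2% charcoal-stripped FBS medium.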
Chain of Estrogen receptor beta (Homo sapiens) (Q92731 whole entry, looked up): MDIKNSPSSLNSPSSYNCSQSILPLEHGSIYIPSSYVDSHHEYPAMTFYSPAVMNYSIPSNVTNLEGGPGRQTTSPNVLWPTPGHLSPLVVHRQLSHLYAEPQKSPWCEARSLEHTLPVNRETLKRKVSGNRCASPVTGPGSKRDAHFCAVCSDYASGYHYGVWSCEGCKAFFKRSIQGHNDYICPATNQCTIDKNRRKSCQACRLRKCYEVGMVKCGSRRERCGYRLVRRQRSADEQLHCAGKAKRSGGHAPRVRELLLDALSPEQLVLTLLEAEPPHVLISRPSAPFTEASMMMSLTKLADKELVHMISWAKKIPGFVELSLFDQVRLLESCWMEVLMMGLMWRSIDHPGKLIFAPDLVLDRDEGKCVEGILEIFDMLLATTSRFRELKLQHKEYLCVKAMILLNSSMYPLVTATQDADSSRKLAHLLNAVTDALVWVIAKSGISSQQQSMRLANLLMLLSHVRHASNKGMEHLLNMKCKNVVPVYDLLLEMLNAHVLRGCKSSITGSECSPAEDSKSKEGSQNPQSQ

Assay [4] in a line: qHTS assay to identify small molecule agonists of the androgen receptor (AR) signaling pathway in the presence of an antagonist - cell viability counter screen (AID 1259379). Note: nearly all actives have a fitted effect of over 25% in size. Note: potency is the fitted concentration of half-maximal effect. In a few lines: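 MDA-kb2 viability measured by CellTiter-Fluor fluorescence in the same wells as the luciferase signal; nilutamide 3.0uM final; 15-point compound titration; 16 hr at 37C.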
Assay [5] in a line: qHTS assay to identify small molecule agonists of the estrogen receptor beta (ER-beta) signaling pathway - cell viability counter screen (AID 1259380). Note: nearly all actives have a fitted effect of over 30% in size. In a few lines:
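Measured: luminescence from CellTiter-Glo after 30 min at room temperature, added to wells already read for the LiveBLAzer FRET reporter (2 hr substrate); ER-beta-UAS-bla HEK293T cells had 16 hr compound treatment at 37C, 5% CO2.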

Assay [6] can be described thus: qHTS assay to identify small molecule antagonists of the estrogen receptor beta (ER-beta) signaling pathway - cell viability counter screen (AID 1259382). Note: series mostly up to about 92 µM; nearly all actives have a fitted effect of over 55% in size. In a few lines: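 Readout: luminescence, CellTiter-Glo, same wells as bla assay. System: ER-beta-UAS-bla GripTite HEK293T, 2% charcoal-stripped FBS. Exposure: compounds plus 1nM 17-beta-estradiol, 16 hr, 37C.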

In assay [7] the target is Estrogen receptor (Homo sapiens) (UniProt P03372). Nature of the assay: qHTS assay to identify small molecule agonists of the estrogen receptor alpha (ER-alpha) signaling pathway in the presence of an antagonist (AID 1259383; calls by dose curve; note: nearly all actives have a fitted effect of over 15% in size; note: potency is the fitted concentration of half-maximal effect; for activation: top concentration of the series differs between compounds). The procedure, abridged: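 Quantitative HTS confirmation: compounds titrated at 15 concentrations onto estrogen-deprived VM7Luc4E2 cells carrying a four-ERE luciferase construct, with ICI-182,780 present at 10.0nM final. Signal is luminescence after 22hr exposure.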
Chain of Estrogen receptor (Homo sapiens) (P03372 whole entry, looked up): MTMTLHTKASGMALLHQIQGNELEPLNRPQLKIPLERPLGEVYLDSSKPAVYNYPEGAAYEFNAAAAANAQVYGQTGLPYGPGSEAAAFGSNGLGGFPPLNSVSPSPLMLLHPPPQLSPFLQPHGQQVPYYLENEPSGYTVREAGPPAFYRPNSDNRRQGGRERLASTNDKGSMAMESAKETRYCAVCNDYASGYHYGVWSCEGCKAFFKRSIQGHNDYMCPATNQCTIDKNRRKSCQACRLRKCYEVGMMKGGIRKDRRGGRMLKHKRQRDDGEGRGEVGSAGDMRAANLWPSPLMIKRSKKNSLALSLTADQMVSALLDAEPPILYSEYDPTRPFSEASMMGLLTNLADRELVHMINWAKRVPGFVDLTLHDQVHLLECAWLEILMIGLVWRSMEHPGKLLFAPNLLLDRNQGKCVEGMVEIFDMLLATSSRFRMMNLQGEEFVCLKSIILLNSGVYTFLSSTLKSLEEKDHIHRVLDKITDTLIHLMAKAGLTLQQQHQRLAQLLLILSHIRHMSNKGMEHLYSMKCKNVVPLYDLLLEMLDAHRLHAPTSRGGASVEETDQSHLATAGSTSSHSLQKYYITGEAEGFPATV

Assay [8] is described as follows: qHTS assay to identify small molecule agonists or antagonists of the thyroid stimulating hormone receptor (TSHR) signaling pathway - wild type cell line counter screen (AID 1259384; calls by dose curve). The procedure, abridged: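 Wild-type Hek293 cells, 800/well, 18 h at 37C, then compound with Ro20-1724 for 30 min RT. cAMP by HTRF (cAMP-d2/anti-cAMP cryptate), 1 h RT, fluorescence read. 15 concentrations, triplicates.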

The nature of assay [9]: qHTS assay to identify small molecule agonists of the estrogen receptor alpha (ER-alpha) signaling pathway in the presence of an antagonist - cell viability counter screen (AID 1259386).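 Note: series mostly up to about 92 µM; cells exposed to compounds for 22 h at 37 °C before the viability read; nearly all actives have a fitted effect of over 30% in size.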 The procedure, abridged:
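The test measures whether compounds kill ER-alpha reporter cells (VM7Luc4E2) under antagonist co-treatment (ICI-182,780, 10.0nM). Fluorescence from CellTiter-Fluor is read after a 22hr exposure.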

Assay [10] addresses Progesterone receptor (Homo sapiens) (UniProt P06401). Nature of the assay: qHTS assay to identify small molecule agonists of the progesterone receptor (PR) signaling pathway (AID 1346784; calls by dose curve; note: nearly all actives have a fitted effect of over 30% in size). In a few lines:
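HEK 293T PR-UAS-bla reporter cells, 2% charcoal-stripped FBS; 6 hr settle at 37C/5% CO2, compound (DMSO) 16 hr, LiveBLAzer B/G FRET substrate 2 hr RT, fluorescence intensity read.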

Assay [11] has the same target. Nature of the assay: qHTS assay to identify small molecule antagonists of the progesterone receptor (PR) signaling pathway (AID 1346795; active = well fitted inhibition curve with a large enough effect in the signal ratio in the repeat runs, not every such curve was filed as active; the % refers to the signal ratio; note: potency is the fitted concentration of half-maximal effect). The procedure, abridged: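 Beta-lactamase reporter, HEK293T PR-UAS-bla line; 2% charcoal-stripped FBS; 6 hr pre-incubation, 37C/5% CO2. Compound + R5020 1 nM final, 16 hr. LiveBLAzer B/G FRET substrate, 2 hr RT; fluorescence intensity read.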

Assay [12] in a line: qHTS assay to identify small molecule antagonists of the progesterone receptor (PR) signaling pathway - cell viability counter screen (AID 1346798). Note: series mostly up to about 92 µM; nearly all actives have a fitted effect of over 50% in size. In a few lines: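 Luminescence readout (CellTiter-Glo, 30 min, RT) of viability in PR-UAS-bla HEK293T cells exposed to compound and R5020 agonist for 16 hr at 37C, 5% CO2; run in the same wells as the beta-lactamase reporter read.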

Assay [13] is described as follows: qHTS assay to identify small molecule agonists of the progesterone receptor (PR) signaling pathway - cell viability counter screen (AID 1346799; calls by dose curve; note: nearly all actives have a fitted effect of over 45% in size). In a few lines:
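HEK293T PR-UAS-bla, 3,000 cells/well, 2% charcoal-stripped FBS; 6 h settle, compound 16 h at 37C/5% CO2; LiveBLAzer 2 h RT, then CellTiter-Glo 30 min RT, luminescence read.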

The nature of assay [14]: qHTS assay to identify small molecule antagonists of the TGF-beta/Smad signaling pathway - cell viability counter screen (AID 1346824). Note: nearly all actives have a fitted effect of over 50% in size. The procedure, abridged:
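SBE-bla HEK 293T cells, incubated overnight, then compound plus 0.25 ng/mL TGF-beta1 (stock added) for 5 hr at 37 C. Viability was read in the same wells by CellTiter-Glo luminescence after 30 min at room temperature.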

The nature of assay [15]: qHTS assay to identify small molecule agonists of the TGF-beta/Smad signaling pathway - cell viability counter screen (AID 1346829). Note: top concentration of the series differs between compounds; nearly all actives have a fitted effect of over 45% in size. In a few lines: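 HEK 293T SBE-bla line, 5 hr compound exposure at 37 C, multiplexed CellTiter-Glo viability read by luminescence.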
The nature of assay [16]: qHTS assay to identify small molecule agonists of the TGF-beta/Smad signaling pathway (AID 1346859; active = well fitted activation curve with a large enough effect in the signal ratio in the repeat runs, not every such curve was filed as active; the % refers to the signal ratio; note: series mostly up to about 77 µM). The procedure, abridged:
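Read-out: fluorescence at 460 and 530 nm (405 nm excitation) after a 2 hr room-temperature incubation with beta-lactamase FRET substrate. SBE-bla HEK 293T cells had been treated with test compounds for 5 hr at 37 C.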

Assay [17] has as its target Thyrotropin-releasing hormone receptor (Homo sapiens) (UniProt P34981). Nature of the assay: qHTS assay to identify small molecule antagonists of the thyrotropin-releasing hormone receptor (TRHR) signaling pathway (AID 1346877; active = well fitted inhibition curve with a large enough effect in the repeat runs, not every such curve was filed as active; note: series mostly up to about 51 µM). In a few lines: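 Overnight-plated (18 h, 37 °C) HEK293 cells expressing TRHR were dye-loaded 2 h, treated with compound, then stimulated with TRH at 1 nM final. Fluorescence intensity was captured every second for 3 min.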

Assay [18] concerns the target Estrogen receptor beta (Homo sapiens) (UniProt Q92731). Nature of the assay: qHTS assay to identify small molecule antagonists of the estrogen receptor beta (ER-beta) signaling pathway (AID 1259378; active = well fitted inhibition curve with a large enough effect in the signal ratio in the repeat runs, not every such curve was filed as active; the % refers to the signal ratio; note: potency is the fitted concentration of half-maximal effect). In a few lines: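 ER-beta-UAS-bla HEK293T cells in 2% charcoal-stripped FBS medium treated with compound plus 1nM final 17-beta-estradiol for 16 hr at 37C. Beta-lactamase reporter read by FRET substrate fluorescence after 2 hours at room temperature.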

The target of assay [19] is Thyrotropin receptor (Homo sapiens) (UniProt P16473). Nature of the assay: qHTS assay to identify small molecule antagonists of the thyroid stimulating hormone receptor (TSHR) signaling pathway (AID 1259385; calls by dose curve; note: nearly all actives have a fitted effect of over 20% in size). In a few lines:
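TSHR-HEK293 cells (800/well) plated 18 h, then compounds with Ro20-1724 and TSH at 1.5 ng/mL final, 30 min at room temperature. cAMP quantified by HTRF (cAMP-d2/anti-cAMP-cryptate, 1 h); 15 concentrations in triplicate.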

For assay [20], the target named is Androgen receptor (Homo sapiens) (UniProt P10275). Nature of the assay: qHTS assay to identify small molecule agonists of the androgen receptor (AR) signaling pathway in the presence of an antagonist (AID 1259381; calls by dose curve; note: nearly all actives have a fitted effect of over 15% in size). In a few lines:
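Luminescent ONE-Glo read, 30min at room temperature, follows 16hr compound exposure (15 concentrations) of MDA-kb2 cells at 37C, 0% CO2, with nilutamide added at 3.0uM final.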

Chain of Thyrotropin receptor (Homo sapiens) (P16473 whole entry, looked up): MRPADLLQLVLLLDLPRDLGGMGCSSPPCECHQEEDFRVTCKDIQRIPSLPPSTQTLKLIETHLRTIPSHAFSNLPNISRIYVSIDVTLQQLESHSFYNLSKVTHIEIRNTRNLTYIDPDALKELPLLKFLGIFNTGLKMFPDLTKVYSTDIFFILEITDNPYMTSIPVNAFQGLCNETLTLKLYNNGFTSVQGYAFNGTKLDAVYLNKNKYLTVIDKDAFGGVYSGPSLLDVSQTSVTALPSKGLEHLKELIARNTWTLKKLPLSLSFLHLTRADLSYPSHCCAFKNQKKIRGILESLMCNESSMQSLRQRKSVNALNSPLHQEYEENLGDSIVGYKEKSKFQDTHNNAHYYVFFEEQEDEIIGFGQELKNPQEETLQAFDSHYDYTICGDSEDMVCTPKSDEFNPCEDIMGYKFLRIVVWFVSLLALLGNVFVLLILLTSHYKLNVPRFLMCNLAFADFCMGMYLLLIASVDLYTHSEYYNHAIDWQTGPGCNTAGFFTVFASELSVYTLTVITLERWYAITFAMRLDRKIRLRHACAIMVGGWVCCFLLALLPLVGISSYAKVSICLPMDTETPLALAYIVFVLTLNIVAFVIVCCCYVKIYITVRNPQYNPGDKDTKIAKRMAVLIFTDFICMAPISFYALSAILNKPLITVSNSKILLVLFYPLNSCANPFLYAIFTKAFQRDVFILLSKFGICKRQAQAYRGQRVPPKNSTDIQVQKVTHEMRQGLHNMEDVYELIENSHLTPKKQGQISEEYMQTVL
Chain of Thyrotropin-releasing hormone receptor (Homo sapiens) (P34981 whole entry, looked up): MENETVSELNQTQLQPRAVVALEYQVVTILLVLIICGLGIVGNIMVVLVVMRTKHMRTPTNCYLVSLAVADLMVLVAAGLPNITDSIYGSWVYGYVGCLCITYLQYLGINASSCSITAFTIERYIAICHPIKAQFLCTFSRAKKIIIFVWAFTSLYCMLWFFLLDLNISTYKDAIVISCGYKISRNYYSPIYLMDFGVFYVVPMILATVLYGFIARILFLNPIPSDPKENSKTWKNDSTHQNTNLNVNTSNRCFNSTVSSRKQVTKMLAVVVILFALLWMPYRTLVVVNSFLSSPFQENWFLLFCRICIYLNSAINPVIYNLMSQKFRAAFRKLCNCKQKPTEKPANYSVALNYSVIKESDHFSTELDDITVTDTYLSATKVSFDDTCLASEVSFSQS
Chain of Progesterone receptor (Homo sapiens) (P06401 whole entry, looked up): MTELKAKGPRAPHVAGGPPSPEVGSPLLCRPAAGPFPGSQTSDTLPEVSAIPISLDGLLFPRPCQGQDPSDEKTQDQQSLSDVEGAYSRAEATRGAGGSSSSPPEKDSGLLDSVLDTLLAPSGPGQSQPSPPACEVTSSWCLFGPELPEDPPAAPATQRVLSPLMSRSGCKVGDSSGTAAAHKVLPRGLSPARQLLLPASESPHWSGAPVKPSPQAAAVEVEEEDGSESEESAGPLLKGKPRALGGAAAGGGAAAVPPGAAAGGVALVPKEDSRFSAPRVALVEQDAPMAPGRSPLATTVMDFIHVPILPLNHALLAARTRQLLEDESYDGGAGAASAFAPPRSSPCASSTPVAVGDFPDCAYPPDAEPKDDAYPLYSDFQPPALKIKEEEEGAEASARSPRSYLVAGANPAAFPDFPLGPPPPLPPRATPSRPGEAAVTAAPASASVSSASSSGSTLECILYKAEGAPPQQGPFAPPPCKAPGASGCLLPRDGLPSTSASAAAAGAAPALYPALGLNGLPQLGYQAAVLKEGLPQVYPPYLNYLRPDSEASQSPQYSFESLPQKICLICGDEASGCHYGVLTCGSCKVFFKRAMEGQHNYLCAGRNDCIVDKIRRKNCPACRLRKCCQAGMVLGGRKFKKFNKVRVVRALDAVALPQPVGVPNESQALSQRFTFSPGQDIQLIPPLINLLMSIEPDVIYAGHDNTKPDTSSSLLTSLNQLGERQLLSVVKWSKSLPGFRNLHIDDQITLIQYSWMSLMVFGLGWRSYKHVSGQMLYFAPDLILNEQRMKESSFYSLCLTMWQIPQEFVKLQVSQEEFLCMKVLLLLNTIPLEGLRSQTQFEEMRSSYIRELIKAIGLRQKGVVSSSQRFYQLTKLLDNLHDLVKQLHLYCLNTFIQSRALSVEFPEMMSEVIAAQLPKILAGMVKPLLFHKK
Chain of Androgen receptor (Homo sapiens) (P10275 whole entry, looked up): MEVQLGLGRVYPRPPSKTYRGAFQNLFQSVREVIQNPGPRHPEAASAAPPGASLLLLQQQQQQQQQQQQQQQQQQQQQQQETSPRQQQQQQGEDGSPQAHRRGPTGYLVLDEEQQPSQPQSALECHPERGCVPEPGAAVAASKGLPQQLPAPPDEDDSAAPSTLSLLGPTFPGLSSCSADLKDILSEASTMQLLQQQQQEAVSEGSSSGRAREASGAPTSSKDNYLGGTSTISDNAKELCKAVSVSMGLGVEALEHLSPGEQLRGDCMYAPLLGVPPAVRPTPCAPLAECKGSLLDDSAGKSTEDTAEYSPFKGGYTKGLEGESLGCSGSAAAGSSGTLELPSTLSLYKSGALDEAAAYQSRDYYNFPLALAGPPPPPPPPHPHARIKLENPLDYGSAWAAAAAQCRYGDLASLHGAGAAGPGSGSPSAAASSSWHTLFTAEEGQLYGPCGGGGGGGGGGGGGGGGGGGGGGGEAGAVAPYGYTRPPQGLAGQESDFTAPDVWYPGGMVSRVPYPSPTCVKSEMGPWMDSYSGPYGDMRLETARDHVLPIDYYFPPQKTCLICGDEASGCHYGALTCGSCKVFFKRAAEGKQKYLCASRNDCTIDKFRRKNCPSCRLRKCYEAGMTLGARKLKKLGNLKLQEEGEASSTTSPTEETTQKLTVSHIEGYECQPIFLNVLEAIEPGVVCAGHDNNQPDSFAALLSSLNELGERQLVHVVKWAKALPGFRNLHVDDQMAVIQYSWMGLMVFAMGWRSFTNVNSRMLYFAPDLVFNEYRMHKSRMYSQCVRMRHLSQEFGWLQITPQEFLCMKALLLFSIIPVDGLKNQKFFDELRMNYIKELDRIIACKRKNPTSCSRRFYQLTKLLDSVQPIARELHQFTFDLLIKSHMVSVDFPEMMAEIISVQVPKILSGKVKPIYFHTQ

With `O=S(=O)(Oc1ccc(Cl)cc1)c1ccc(Cl)cc1`, the Potency result in [1], in assay [2], in assay [3], in [4], in [5] and in assay [6] was “inactive” each time. Besides, the Potency result in assay [7], in [9], in assay [10], in [12], in assay [13] and in assay [14] was “inactive” in each case. Besides, the Potency result in [15] and in assay [17] was “inactive” in each case. Further, the result in [8] and in assay [16] was inactive. In addition, in [11], the Potency is 17.5 µM (active) and 17.2 µM (active).
Consider `C=CCN(CC=C)C(=O)C(Cl)Cl`, for which the Potency result in assay [1], in assay [2], in assay [3], in assay [18], in assay [4] and in [6] was “inactive” throughout. For the same molecule, the Potency result in [9], in [10], in [11], in assay [12], in [13] and in [14] was “inactive” each time. The Potency entry in assay [15] and in assay [17] was “inactive” in each case. Besides, the molecule was classed as inactive in assay [8], in assay [19] and in assay [16].
As to `CCC(C)(c1ccc(O)cc1)c1ccc(O)cc1`, the Potency entry in assay [1], in assay [3], in [4], in [5], in assay [9] and in assay [14] was “inactive” each time. The Potency entry in assay [15] and in assay [17] was “inactive” throughout. Moreover, the Potency in assay [2] is 24.3 µM (active) and 61.1 µM (active); in assay [18], 243 nM (active); in assay [7] it was 9.68 µM (active) and 8.63 µM (active); in assay [11], 4.32 µM (active). In addition, the molecule was called inactive in [8], in [19] and in [16].
As to `O=[N+]([O-])c1c(Cl)c(Cl)c(Cl)c(Cl)c1Cl`, the Potency result in [1], in [2], in assay [3], in [5], in [20] and in [6] was “inactive” each time. In addition, the Potency result in [7], in assay [9], in [11], in assay [12], in [13] and in assay [14] was “inactive” each time. Further, the Potency result in [15] and in [17] was “inactive” in each case. In addition, in assay [4], the Potency is 60.8 µM (active) and 48.6 µM (active).
Turning to `CC(O)CCO` (configuration not stated), the Potency result in assay [1], in assay [2], in assay [3], in assay [4], in [5] and in assay [6] was “inactive” in each case. The Potency entry in [9], in assay [10], in assay [11], in assay [12], in assay [13] and in [14] was “inactive” each time. For the same molecule, the Potency result in assay [15] and in assay [17] was “inactive” each time. Also, the call in assay [8], in assay [19] and in assay [16] was inactive.
On to `C=CCc1ccc(OC)cc1`, for which the Potency entry in assay [1], in assay [2], in assay [3], in assay [18], in assay [4] and in assay [5] was “inactive” in each case. Besides, the Potency entry in assay [6], in [9], in assay [10], in [11], in [12] and in [13] was “inactive” throughout. The Potency result in assay [14], in assay [15] and in assay [17] was “inactive” each time. For the same molecule, the molecule was called inactive in assay [8], in assay [19] and in assay [16].
On to `CCN(N=O)C(N)=O`, for which the Potency entry in assay [1], in assay [2], in assay [3], in assay [18], in assay [4] and in assay [5] was “inactive” in each case. The Potency result in assay [6], in [7], in assay [9], in assay [11], in [12] and in assay [13] was “inactive” in each case. Further, the Potency result in assay [14], in [15] and in assay [17] was “inactive” throughout. For the same molecule, the molecule was classed as inactive in assay [8], in assay [19] and in assay [16].
